HepG2 tox: counter-screen for TGF-b inhibitors: cytotoxicity in HepG2 cells. AID 588856. Potency, µM (doses to about 46.1 µM), for inactives: top-dose activity change, negative = cytotoxicity, actives largely listed as cytotoxic. 410,000 tested, 0.76% active. HepG2 CAGA-GFP viability, ATP luminescence, 18 h
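CellTiter-Glo luminescence gave cytotoxicity after 18 hours at 37 degrees C. The cells were HepG2 CAGA-GFP in 1% FBS DMEM, stimulated with 500 pg/mL TGF-beta after compound addition. %Activity was normalised to no-cell wells (complete cell-killing) and DMSO (no toxicity), and curves were fitted and classified.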
DT40 TDP1 CPT: DT40-hTDP1 cell growth loss with CPT; chicken DT40 Tdp1-/-;hTDP1 cells + 20 nM CPT, ATP luminescence, 48 h; Potency, µM (top dose mostly 46.2 µM), inactives show at the highest dose activity change, negative = growth inhibition, hits mostly inhibitors; 420,000 tested, 12% active; AID 686979; also: % is scaled to controls: 0 for no effect and ±100 for the full control effect; nearly all actives have a fitted effect of over 55% in size
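Chicken DT40 Tdp1-/- cells stably complemented with human TDP1 were seeded at 400 cells/well in medium containing 20 nM camptothecin, exposed to pin-transferred compounds, and grown at 37 °C for at least 48 hr. Viability was read as ATP luminescence.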
ATXN2 expr inh: reduces ATXN2 reporter expression in HEK-293 cells. HEK-293 ATXN2-luciferase reporter, luminescence, 24 h. Potency, µM (highest dose often 57 µM), for inactives: top-dose activity change, negative = inhibition, most hits filed as inhibitors. 360,000 tested, 0.72% active; also: % is scaled to controls: 0 for no effect and ±100 for the full control effect; nearly all actives have a fitted effect of over 55% in size
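qHTS (up to 57 uM final) was run with 24 h compound exposure of reporter cells at 37 °C. Each well was multiplexed: SteadyGlo luminescence measured ATXN2-luciferase expression after a fluorogenic Gly-Phe-AFC viability readout (25 uM final).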
S2 tox: reduces viability in counter-screen for ATXN expression inhibitors. AID 651635. S2 cells (HEK-293 line with an ATXN2-luciferase reporter) viability, CellTiter-Fluor protease fluorescence, 24 h. 400,000 tested, 0.49% active. Potency, µM (highest dose often 56.7 µM), actives largely listed as cytotoxic; also: nearly all actives have a fitted effect of over 40% in size
DT40 TDP1 no CPT: qHTS for Inhibitors of human tyrosyl-DNA phosphodiesterase 1 (TDP1): qHTS in cells in absence of CPT; Potency, µM (top dose mostly 46.2 µM), for the others: at the top dose activity change, negative = growth inhibition, most hits filed as inhibitors; 420,000 tested, 15% active; DT40 Tdp1-/- hTDP1 cells, no CPT, ATP luminescence, 48 h; also: % is scaled to controls: 0 for no effect and ±100 for the full control effect; nearly all actives have a fitted effect of over 55% in size
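Chicken DT40 Tdp1-/- cells stably complemented with human TDP1 were seeded at 400 cells/well with DMSO in place of 20 nM camptothecin. After compound pinning, cells grew at least 48 hr at 37 °C; viability read by CellTiter-Glo luminescence.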
TGFb SMAD3 inh: inhibitors of TGF-b signaling; 410,000 tested, 1.2% active; Potency, µM (top dose mostly 46.1 µM), for the others: at the top dose activity, negative = inhibition, usual class: inhibitors; HepG2 CAGA-GFP TGF-b/SMAD3 reporter, GFP fluorescence, 18 h; TGF-beta stimulated, 500 pg/mL final; also: % is scaled to controls: 0 for no effect and ±100 for the full control effect; nearly all actives have a fitted effect of over 65% in size
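TGF-beta reporter screen: HEPG2 CAGA-GFP, 1% FBS, 500 pg/mL TGF-beta final, 18 h; per-cell GFP summed per well; curves fitted and categorized by class.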
Starred values were filed as active, the others as inactive; i = inactive; ? = inconclusive; · = no result shown; [ ] = dose if it differs, or a comment. Shown are actives, neighbours in structure and some others; about 17% of the full set was active somewhere. Calls follow the shape of the dose curve; as a rule, active = well fitted curve in the direction sought with a large enough effect; inconclusive = small, poorly fitted or top-dose-only effect, or another doubt; inactive = no such curve, though single readings can be large; an effect the other way counts as inactive or inconclusive. Potency is read from the fitted curve at half-maximal effect.

SMILES	HepG2 tox	DT40 TDP1 CPT	ATXN2 expr inh	S2 tox	DT40 TDP1 no CPT	TGFb SMAD3 inh
O=C(O)/C=C/c1ccc2noc(-c3ccccc3)c2c1	2.4%	14.6µM*	·	i	?	35.4%
Cc1ccc(S(=O)(=O)NCC(=O)NCC(=O)N(C)Cc2ccc(Br)s2)cc1C	-10.5%	?	·	i	?	?
CC(=O)Nc1cccc2c1OCCO2	-17.2%	-19.1%	?	?	-4.0%	-0.9%
Cc1ccc2oc(C(=O)Nc3ccc(S(=O)(=O)Nc4nc(C)cc(C)n4)cc3)cc(=O)c2c1	5.2%	-19.5%	0.0%	i	-29.2%	3.4%
Cc1cccc(C)c1NC(=O)C(c1cc2ccccc2o1)N1CCN(C)CC1 (stereo not given)	·	-12.6%	·	·	-12.1%	·
COc1ccc(/C=C2/CCc3ccccc3C2=O)cc1CN1CCOCC1	-34.1%	23.1µM*	2.1%	i	16.4µM*	0.0%
COc1cccc(C(=O)Nc2cccc(-c3ccc4nncn4n3)c2)c1OC	-10.5%	?	-4.5%	i	?	-0.5%
Cc1cccc(N(C)C(=O)CSc2nc3ncccc3o2)c1	-1.8%	-28.1%	20.3%	i	?	-1.5%
O=C(COc1ccc(Cl)cc1)NCCc1csc(-c2ccc(F)cc2)n1	-36.1%	16.4µM*	?	i	14.6µM*	-13.8%
O=C1/C(=C\c2ccc(Cl)cc2)CCC1CNc1ccc(Cl)cc1 (stereo not given)	-13.6%	2.31µM*	?	?	2.59µM*	0.0%
Cc1cccc2sc(N3CCN(C(=O)c4ccco4)CC3)nc12	-31.8%	?	·	·	?	-21.5%
Cc1cccc(C)c1NC(=O)c1cc(S(=O)(=O)N2CCc3ccccc3C2)ccc1F	-14.6%	18.4µM*	-21.0%	i	?	-19.1%
CCCc1cc(=O)n2[nH]c(-c3ccccc3)cc2n1	-14.6%	-13.7%	0.0%	i	?	3.4%
Cc1cc(N2C(=O)C3C4CCC(C4)C3C2=O)no1 (stereo not given)	4.9%	34.8%	4.6%	i	-11.7%	-3.3%
CCCCC(C(=O)NC1CCCC1)N(Cc1ccco1)C(=O)Cn1nnc(-c2ccc(F)cc2)n1 (stereo not given)	9.1%	23.1µM*	-18.6%	i	23.1µM*	?
C=C(C)C1Cc2c(C)nn(-c3ccccc3)c2C1 (stereo not given)	-11.6%	-16.0%	0.9%	i	-18.7%	-2.0%
CCn1ncc(/C=N\NC(=O)c2csc3ccccc23)c1C	-1.9%	2.59µM*	3.8%	i	4.61µM*	-14.7%
CC(C)(C)C(=O)Nc1cccc(S(=O)(=O)NC2=NCCC2)c1	72.6%	-25.3%	-4.6%	i	0.3%	14.2%
CCC(CN)CC(C)CCNCC(O)CNCC(C)CC(CC)CN (stereo not given)	·	-1.2%	·	i	3.1%	·
NC(=O)[C@@H]1CC2(CC(c3cccc(NC(=O)CC(c4ccccc4)c4ccccc4)c3)=NO2)CN1C(=O)COc1ccc(Cl)cc1 (stereo not given in full)	-46.6%	18.4µM*	?	i	?	?
CCOc1ccc(-c2cccc(NC(=O)c3cccs3)c2)nn1	-1.4%	?	11.8%	i	?	-4.9%
CC(C)=CCC12Oc3cc(O)ccc3C1(O)Oc1cc(O)c([C@H]3C=C(C)CC(c4ccc(O)cc4O)[C@H]3C(=O)c3ccc(O)cc3O)c(O)c1C2=O (stereo not given in full)	-98.1%	?	?	?	25.9µM*	?
Nc1nonc1-n1nnc(C(=O)c2ccccc2)c1-c1ccccc1	-9.2%	-14.8%	-4.3%	i	?	?
O=C(c1nnsc1S(=O)c1ccc(Cl)cc1)N1CCOCC1 (stereo not given)	-98.0%	0.461µM*	4.6%[11.3 µM]	·	0.82µM*	?
COC(=O)Cn1c(=O)c2c(nc3n2CCCN3Cc2ccccc2)n(C)c1=O	-1.3%	-0.2%	-7.6%	i	-14.7%	0.0%
SMILES	HepG2 tox	DT40 TDP1 CPT	ATXN2 expr inh	S2 tox	DT40 TDP1 no CPT	TGFb SMAD3 inh
CCCCCc1cc(=O)oc2c(C(CCN3CCCC(C)C3)c3cc(OC)c(OC)c(OC)c3)c(OC)cc(OC)c12 (stereo not given)	15.8µM*	?	?	31.6µM*	29.1µM*	?
COc1cccc(CN(C)CCCn2cnc(C(=O)Nc3ccc(C)c(C)c3)n2)c1	-24.7%	20.6µM*	-2.8%	i	?	-5.5%
CCCN1CCC(=NNc2ccc(S(=O)(=O)N(CC)CC)cc2[N+](=O)[O-])CC1	-8.5%	2.06µM*	-19.6%	i	2.59µM*	?
Cc1ccc(-n2c(C)c(C)c3c(NCCO)ncnc32)cc1	-2.6%	27.0%	49.7%	i	?	0.0%
NCCNS(=O)(=O)c1cccc2cnccc12	·	26.6µM*	·	·	18.4µM*	·
Cn1c(=O)c2sccc2n2c(CCC(=O)N3CCN(c4ccccc4)CC3)nnc12	-9.5%	?	7.8%	i	-29.5%	-1.5%
Cc1c(F)cccc1NS(=O)(=O)c1ccc2c(c1)n(C)c(=O)c(=O)n2C	3.4%	-8.2%	-32.0%	i	-26.3%	9.8%
Cc1ccc(S(=O)(=O)Nc2ccccc2N=Cc2ccc([N+](=O)[O-])cc2[N+](=O)[O-])cc1	-7.8%	25.9µM*	5.6%	i	18.4µM*	0.0%
CC(C)CC(=O)OC(C)(C)[C@@H]1Cc2c(ccc3ccc(=O)oc23)O1	-1.8%	?	-2.3%	i	?	-15.8%
COc1ccc(C(C(=O)NC2CCCCC2)N(C(=O)c2ccco2)c2ccc(-n3cnnn3)c(C)c2)cc1 (stereo not given)	-27.3%	-23.3%	8.9%	i	-26.9%	-18.9%
COc1cccc(-c2nc(CCl)cs2)c1OC	5.0%	2.31µM*	16.5%	i	6.51µM*	7.1%
COCc1nnc(NC(=O)c2ccc(S(=O)(=O)N3CCOCC3)cc2)o1	4.9%	-9.3%	-9.7%	i	-3.4%	0.1%
CC(NC(=O)C1CCC(C(C)(C)C)CC1)C(c1ccccc1)N1CCOCC1 (stereo not given)	-26.6%	?	4.3%	i	23.1µM*	-19.9%
O=C(COc1cccc2c1CCNC2=O)Nc1cccc(C(F)(F)F)c1	-30.2%	8.2µM*	-11.0%	i	16.4µM*	0.6%
O=C(NC1CCCCC1)C(c1cccc2ccccc12)n1c(=O)c(-c2ccco2)nc2ccccc21 (stereo not given)	·	16.4µM*	·	·	23.1µM*	·
CCC(C)(C)C1CCC(=NNC(=S)Nc2cccnc2)CC1 (stereo not given)	-18.5%	?	-2.1%[11.3 µM]	i	?	-2.3%

Source: PubChem BioAssay (National Center for Advancing Translational Sciences (NCATS))
